Laboratory results as given in ChEMBL document CHEMBL1157539, “Thousands of chemical starting points for antimalarial lead identification” (Nature, 2010).

The compounds below were run on Plasmodium falciparum (assay: GSK_TCMDC: Inhibition of Plasmodium falciparum 3D7 in whole red blood cells, using parasite LDH activity as an index of growth. Test compounds present at 2uM).
Assay type: functional

| SMILES | Inhibition |
| --- | --- |
| O=C(/C=C/c1ccc(Cl)c(Cl)c1)NCCCCCN1CCC(n2c(=O)[nH]c3ccccc32)CC1 | 97% |
| Cc1nc(N)nc(N)c1-c1ccc(Br)c([N+](=O)[O-])c1 | 95% |
| Cc1nc2nc(N)nc(N)c2c(C)c1Cc1ccc(C#N)cc1.Cl | 96% |
| COc1ccc(NC(=O)Nc2cc(C)nc3cccnc23)cc1Cn1ccnc1 | 100% |
| CCCCCC(C)C(C)c1cc(OC(N)=O)c2c(c1)OC(C)(C)C=C2c1ccncc1 (centres undefined) | 96% |
| O=C(Nc1cccc(-c2ccc(-c3nc4cc(C(F)(F)F)ccc4[nH]3)cc2)c1)Nc1ccc(F)c(F)c1F | 100% |
| COc1ccc(C(=O)N2CCC(CN3CCOC(c4ccccc4)(c4ccccc4)C3)CC2)cc1 | 95% |
| CN1CCC(NCc2ccc(S(=O)(=O)Nc3ccc(Oc4cccc(Cl)c4)cc3)cc2)CC1.O=C(O)C(F)(F)F | 99% |
| CC(C)(C)c1ccc(CN2CCC(CNC(=O)c3cc(-c4ccccc4Cl)cs3)C2)cc1.O=C(O)C(F)(F)F (centres undefined) | 100% |
| O=C(O)C(F)(F)F.O=S(=O)(NCCN1CCCC1)c1cccc(-c2cccc(CNCc3ccc(F)cc3)c2)c1 | 99% |
| CCCc1cc(NCC)nc(Nc2ccc(F)cc2)n1 | 86% |
| CCOC(=O)c1cn(CC)c2cc(F)c(OC3CC4CCC3(C)C4(C)C)cc2c1=O (centres undefined) | 91% |
| CCCS(=O)(=O)N1CCC(CO)(Cc2ccccc2C(F)(F)F)CC1 | 97% |
| O=C(NC1CCCC1)c1ccc(N2CCC(NCc3cc4cc(Cl)ccc4[nH]3)CC2)cc1 | 91% |
| COCCN(CCOC)c1ncc(-c2ccsc2)c(-c2nc(C)c(C)s2)n1 | 96% |
| COc1cc(Cc2cnc(N)nc2N)cc(OCCCCC2SC(=O)NC2=O)c1OC (centres undefined) | 94% |
| CCN1CCC(N(Cc2ccc(-c3ccc(C(F)(F)F)cc3)cc2)C(=O)Cn2c(SCc3ccc(F)cc3)nc(=O)c3c2CCC3)CC1.O=C(O)C(O)C(O)C(=O)O | 90% |
| Cl.Cn1c(/C=C/C(=O)NC2CCC(CCN3CCc4ccc(C#N)cc4CC3)CC2)cc2ccccc21 (centres undefined) | 100% |
| NC1CCCN(Cc2cccc(-c3ccc(-c4nc5ccccc5[nH]4)s3)c2)C1.O=C(O)C(F)(F)F (centres undefined) | 98% |
| COc1ccc(-c2onc(C(F)(F)F)c2-c2cc3ccccc3o2)c(O)c1 | 93% |

| SMILES | Inhibition |
| --- | --- |
| CCN(CC)CCCN1CCN(C(=O)c2cccc(-c3noc(C(F)(F)F)n3)c2)CC1 | 91% |
| Cc1ccc(Oc2c(-c3ccccc3CN3CCCC3CN(C)C)cnn(C)c2=O)cn1.O=C(O)C(F)(F)F (centres undefined) | 88% |
| CC(C)(NCc1ccc(OC(F)(F)F)cc1)c1nc(-c2ccc(Cl)c(O)c2)c(-c2ccncc2)[nH]1.Cl | 94% |
| Cc1ccc(-n2c(Cc3cccc4ccccc34)nnc2SCCC#N)c(C)c1 | 95% |
| Fc1ccccc1CNc1ncc(-c2ccsc2)c(-c2nccs2)n1 | 86% |
| COc1ccc2ncc(Cl)c([C@H](O)CN3CCC(NCc4cc5c(cn4)OCCO5)CC3)c2c1.Cl | 100% |
| Cl.Cn1c2ccccc2c2c3ccccc3c(CNC(CO)(CO)CO)cc21 | 96% |
| Clc1cc(Nc2ncnc3cc(C#C[C@H]4CCCN4)sc23)cc2nc(Cc3ccccc3)[nH]c12.O=C(O)C(F)(F)F | 91% |
| COc1cccc(C(O)CNc2ccnc(Nc3ccc(Cl)cc3)n2)c1 (centres undefined) | 99% |
| CN(C)c1ccc(C(c2ccc(N(C)C)cc2)c2cc([N+](=O)[O-])ccc2Cl)cc1 | 96% |
| CNCc1ccc(-c2ccc3ccnc(N)c3c2)cc1 | 94% |
| O=C(O)C(F)(F)F.OC1CCCN(Cc2cccc(-c3ccc(-c4nc5cc(F)ccc5[nH]4)cc3)c2)C1 (centres undefined) | 100% |
| Cc1cccc2nc(-c3cccc(-c4cccc(CN5CCCC5CN)c4)c3)[nH]c12.O=C(O)C(F)(F)F (centres undefined) | 100% |
| CC(CN1CCN(C)CC1)C(=O)Nc1cccc(-c2cccc(-c3nc4ccccc4[nH]3)c2)c1 (centres undefined) | 88% |
| CCNc1cc(C(=O)N[C@@H](Cc2ccccc2)[C@H](O)CNCc2cc(C#N)ccc2OC)cc(N2CCCC2=O)c1.O=C(O)C(F)(F)F | 85% |
| CC(C)(C)c1ccc2nccc(Nc3cccc(O)c3)c2c1 | 99% |
| CNC(=O)c1cnc(Nc2ccc(N3CCN(C)CC3)cc2)nc1Nc1cccc([N+](=O)[O-])c1.O=C(O)C(F)(F)F | 100% |
| COc1ccccc1NC(=O)OC(COc1ccc(N)cc1)CN1CC=C(c2ccccc2)CC1.O=C(O)C(F)(F)F (centres undefined) | 90% |
| Cc1csc2nc(-c3ccccn3)nc(Nc3ccc4ncsc4c3)c12.Cl | 85% |
